These results are taken from PubChem BioAssay (NCATS).

Inconclusive results are not listed. Calls of active or inactive are those of the source. The call rests on the fitted dose curve; in most records, active means well fitted cell-killing curve with a large enough effect; inconclusive means small, poorly fitted or top-dose-only effect, or effect the other way; inactive means no such curve, though single readings can be large or run the other way.
Potency means the concentration at half of the fitted maximal effect.

This assay in a line: Quantitative High-Throughput drug screen in 47 multiple myeloma cell lines against the NCATS MIPE library collection: MMM1_PLB cell viability assay (AID 1918976). Further: nearly all actives have a fitted effect of over 35% in size. The settings on record: MMM1 myeloma cells viability, CellTiter-Glo, 48 h; series mostly up to 45.8 µM. An excerpt:
PI: Beverly A. Mock Ph.D.
Laboratory of Cancer Biology and Genetics,
Center for Cancer Research, National Cancer Institute,
National Institute of Health, Bethesda, Maryland
Drug resistance and disease progression are common in multiple myeloma (MM) patients, underscoring the need for new therapeutic combinations. […] We hypothesized that effective combinations would reduce MYC expression and enhance p16 activity. […] These preclinical data identify potentially useful drug combinations for evaluation in drug-resistant MM and reveal potential mechanisms of combined drug sensitivity.
Described herein is the primary MIPE qHTS used to cherrypick compounds. Validated compounds were then further tested for potential synergistic activiy.
[1] Peat TJ, Gaikwad SM, Dubois W, Gyabaah-Kessie N, Zhang S, Gorjifard S, Phyo Z, Andres M, Hughitt VK, Simpson RM, Miller MA, Girvin AT, Taylor A, Williams D, D'Antonio N, Zhang Y, Rajagopalan A, Flietner E, Wilson K, Zhang X, Shinn P, Klumpp-Thomas C, McKnight C, Itkin Z, Chen L, Kazandijian D, Zhang J, Michalowski AM, Simmons JK, Keats J, Thomas CJ, Mock BA. Drug combinations identified by high-throughput screening promote cell cycle transition and upregulate Smad pathways in myeloma. Cancer Lett. 2023 Aug 1;568:216284. doi: 10.1016/j.canlet.2023.216284. Epub 2023 Jun 24. PMID: 37356470; PMCID: PMC10408729.
SEQUENCE No. (e.g., 1, 2, 3, etc.); […] (e.g., Cells, Incubation, Reagent, etc.); VALUE and DESCRIPTION.
1; Cells; 5 uL; white, solid bottom 1536-well Greiner assay plate.
2; Compounds; 23 nL; Kalypsis pin tool (Wako USA) equipped with a 1536-well pin head to transfer to the assay plates.
3; Incubation; 48 hours; 37C incubation.
4; Reagent;5uL; CellTiter Glo (Promega).
5; Detector; 425V; Luminescence; Viewlux PerkinElmer.
NOTES (numbers refer to Sequence numbers above)
1. The cell-based screening methods employed in this study were like those previously published. Briefly, the corresponding myeloma cell lines were screened in 1,536-well plates with 500 cells, 5-uL per well for inhibition of cell viability (assessed by measuring ATP levels with CellTiterGlo).
2. NCATS MIPE 4.0 library of approved and investigational drugs were added using the Kalypsis pin tool. Wells treated with DMSO only for 100% viability and media only for 0% viability were used as controls.
3. The assay plates were covered and incubated for 48 hours in a 37C, 5% CO2 incubator with controlled humidity.
4. After 48 hours, CellTilter-GloTM luminescent substrate mix (Promega) reagent was added to the assay plate and plates we incubated for 5 min at room temperature.
5. Signal was measured as median relative luminescence units on a ViewLux (PerkinElmer) multiplate reader.
[1] Heske CM, Davis MI, Baumgart JT, Wilson K, Gormally MV, Chen L, Zhang X, Ceribelli M, Duveau DY, Guha R, Ferrer M, Arnaldez FI, Ji J, Tran HL, Zhang Y, Mendoza A, Helman LJ, Thomas CJ. Matrix Screen Identifies Synergistic Combination of PARP Inhibitors and Nicotinamide Phosphoribosyltransferase (NAMPT) Inhibitors in Ewing Sarcoma. Clin Cancer Res. 2017 Dec 1;23(23):7301-7311. doi: 10.1158/1078-0432.CCR-17-1121. Epub 2017 Sep 12. PMID: 28899971; PMCID: PMC6636827.
A general note: Cellular ATP, detected with luciferase, serves as a proxy for viable cell number.
As to `CC(=O)N(C)C1(c2ccccc2)CCN(CCC[C@]2(c3ccc(Cl)c(Cl)c3)CCCN(C(=O)c3ccccc3)C2)CC1`, the Potency was 20.9 µM (active).
Next, `Clc1ccc(-c2nc3sccn3c2C=NOCc2ccc(Cl)c(Cl)c2)cc1`: 0.372 µM (active); `O=c1cc(-c2ccc(O)cc2)oc2cc(O)cc(O)c12`: 18.7 µM (active).
`COc1cc2ncnc(-n3nc(-c4ccccn4)nc3N)c2cc1OC`: the Potency was 4.18 µM (active).
For `CN(C)c1cc(NC(=O)CNC(C)(C)C)c(O)c2c1C[C@@H]1C[C@H]3[C@H](N(C)C)C(=O)C(C(N)=O)=C(O)[C@@]3(O)C(=O)C1=C2O` the value was 14.8 µM (active); for `CC(C)n1cnc2c(NCCCCCCNC(=O)OC(C)(C)C)nc(NCCO)nc21`, 18.7 µM (active).
On to `C[C@]12CC[C@@H]3c4ccc(O)cc4CC[C@H]3[C@H]1C[C@@H](O)[C@H]2O`, for which the Potency was 13.2 µM (active).
Turning to `CCOc1ccc(Nc2nc(-c3c(C)nc4ccccn34)cs2)cc1`, the Potency was 20.9 µM (active).
For `CCCCCNC(=O)N1CCC(CN(Cc2ccc(Cl)cc2)Cc2ccc([N+](=O)[O-])s2)C1` (stereo not given) the value was 20.9 µM (active); for `Cc1cc(OCCCc2c(C(=O)O)n(Cc3cccnc3)c3c(-c4c(COc5ccc(N6CCN([S+](C)(=O)[O-])CC6)cc5)nn(C)c4C)cccc23)cc(C)c1Cl`, 14.8 µM (active); for `Cc1c(O)cccc1C(=O)N[C@@H](CSc1ccccc1)[C@H](O)CN1C[C@H]2CCCC[C@@H]2C[C@@H]1C(=O)NC(C)(C)C`, 20.9 µM (active).
Next, `N#C[C@H]1C[C@H]2C[C@@H]2N1C(=O)[C@@H](N)C12CC3CC(CC(O)(C3)C1)C2`: 1.48 µM (active); `CC(=O)Oc1cc2c(s1)CCN(C(C(=O)C1CC1)c1ccccc1F)C2` (stereo not given): 1.48 µM (active).
Turning to `COc1cccc2c1CCCC2CCCN1CCN(C2CCCCC2)CC1` (stereo not given), the Potency was 14.8 µM (active).
Take `CC1(C)CCC2=C(O1)c1ccccc1C(=O)C2=O`: the Potency was 2.64 µM (active).
For the molecule `Cc1nc(N)sc1-c1ccnc(Nc2ccc(N3CCOCC3)cc2)n1`, the Potency was 20.9 µM (active).
Next, `O=C1C(Cl)=C(NCCN2CCOCC2)C(=O)c2ncccc21`: 2.96 µM (active).
For `COc1ccc(-c2oc3c(CC=C(C)C)c(OC4O[C@H](CO)[C@@H](O)[C@H](O)[C@@H]4O)cc(O)c3c(=O)c2OC2O[C@@H](C)[C@H](O)[C@@H](O)[C@@H]2O)cc1` (stereo not given in full) the value was 23.5 µM (active).
Regarding `CC(C)(C)c1cc(C(=O)O)c(NC(=O)Nc2ccc3[nH]ncc3c2)s1`, the Potency entry is “inactive”.
Turning to `Cc1ccc(Nc2cc(-c3cccc(N4C(=O)c5ccccc5C4=O)c3)ncn2)cc1NS(C)(=O)=O`, the Potency was 20.9 µM (active).
For `O=C(O)C(O)Cc1ccc(O)c(O)c1` (stereo not given) the value was 5.26 µM (active); for `CC(C)=CC[C@@H](O)C1=CC(=O)c2c(O)ccc(O)c2C1=O`, 1.05 µM (active); for `O=c1c(-c2ccc(O)cc2)coc2cc(OC3O[C@H](CO)[C@H](O)[C@H](O)[C@H]3O)cc(O)c12` (stereo not given in full), 18.7 µM (active).
Next, `Clc1ccc(CCC(Cn2ccnc2)Sc2c(Cl)cccc2Cl)cc1` (stereo not given): 26.4 µM (active); `CNC(=O)c1ccccc1Sc1ccc2c(C=Cc3ccccn3)n[nH]c2c1`: 20.9 µM (active).
Turning to `C[C@@H]1CCN(C(=O)CC#N)C[C@H]1N(C)c1ncnc2[nH]ccc12`, the Potency entry was “inactive”.
For `CC=C(C)C(=O)O[C@H]1C(C)=C[C@]23C(=O)[C@@H](C=C(CO)[C@@H](O)[C@]12O)[C@H]1[C@@H](C[C@H]3C)C1(C)C` the value was 18.7 µM (active); for `CCC(=O)NC[C@H](Cc1ccc(OCCc2nc(-c3ccccc3)oc2C)cc1)NC(C)=CC(=O)c1ccc(C(F)(F)F)cc1`, 20.9 µM (active).
Next, `CC[C@H]1OC(=O)[C@H](C)C(=O)[C@H](C)[C@@H](O[C@H]2O[C@H](C)C[C@H](N(C)C)[C@@H]2O)[C@](C)(OC)C[C@@H](C)C(=O)[C@H](C)[C@H]2N(CCCCn3cnc(-c4cccnc4)c3)C(=O)O[C@]12C`: 18.7 µM (active).
For `Nc1ncnc2c1ncn2[C@@H]1O[C@H](CO)C[C@@H]1O` the value was 1.32 µM (active); for `C[C@]12CC[C@@H]3c4ccc(O)cc4C[C@@H](CCCCCCCCCS(=O)CCCC(F)(F)C(F)(F)F)[C@H]3[C@H]1CC[C@H]2O` (stereo not given in full), 18.7 µM (active); for `Clc1ccc(C(c2ccc(Cl)cc2)n2cc[n+](CC(OCc3ccc(Cl)cc3Cl)c3ccc(Cl)cc3Cl)c2)cc1` (stereo not given), 18.7 µM (active).
Consider `CCc1ccc(OCc2ccccc2C(=O)Nc2ccc3nc(C)cc(N)c3c2)cc1`, for which the Potency is 6.62 µM (active).
Next, `Cc1ccccc1C(C(=O)NC1CCCCC1)N(C(=O)Cn1ccnc1C)c1cccc(F)c1` (stereo not given): 10.5 µM (active).
For the molecule `COc1cc2c(cc1OC)CN(CCc1ccc(NC(=O)c3cc(OC)c(OC)cc3NC(=O)c3cnc4ccccc4c3)cc1)CC2`, the Potency is 2.35 µM (active).
For `CC(C)OC(=O)C(C)(C)Oc1ccc(C(=O)c2ccc(Cl)cc2)cc1` the value was 18.7 µM (active).
For `Nc1ncnc2c1nc(Cl)n2[C@@H]1O[C@H](CO)[C@@H](O)[C@@H]1O` the value was 18.7 µM (active).
For `O=c1ccn([C@@H]2O[C@H](CO)[C@H](O)[C@H]2O)c(=O)[nH]1` the value was 8.33 µM (active); for `CC(C)n1nc(-c2ccc3oc(N)nc3c2)c2c(N)ncnc21`, 0.0026 µM (active); for `CC[C@@]1(O)C[C@H](O[C@H]2C[C@H](N(C)C)[C@H](O[C@H]3C[C@H](O)[C@H](O[C@H]4CCC(=O)[C@H](C)O4)[C@H](C)O3)[C@H](C)O2)c2c(cc3c(c2O)C(=O)c2c(O)cccc2C3=O)[C@@H]1C(=O)OC`, 0.296 µM (active).
